Source: ChEMBL document CHEMBL3988442, “University of Dundee, Small-Polar-MMV Screening Library” (2021)
Screen size: about 48,000 compounds; about 13,000 (27%) showed an effect of 50% or more. Some of the results follow.

These molecules were tested on Wolbachia pipientis (assay: Anti-Wolbachia Cell-Based Screen). Settings: 5 µM.
Type: functional
Parameters: scale not given: in the data most compounds retested in dose-response had high values
In the case of `CCOCCCC(=O)N1CCN(c2cccc(OC)c2)C(C)C1` (stereo not drawn), the “Percent Effect” value is reported as 5.389%. For `COCc1noc(-c2ccc(N(C)Cc3cc(C)no3)nc2)n1`, the “Percent Effect” value was -6.826%. `CCOCC(=O)NCC(C)(O)c1cc(C)oc1C` (stereo not drawn) was tested, and the “Percent Effect” value was 5.951%. For `Cn1cc(C(=O)N[C@@H]2CN(Cc3cccs3)[C@@H]3CCCO[C@@H]32)cn1.O=C(O)C(F)(F)F`, the “Percent Effect” value was -10.01%. For `Cc1nc(C(=O)N2CCN(c3ccc(Cl)c(Cl)c3)CC2)cs1`, the “Percent Effect” value was 99.9%. For `O=C(CNCC1(O)CCCN(Cc2cccc(F)c2F)C1=O)NC1CC1` (stereo not drawn), the “Percent Effect” value was -1.283%. For `N[C@H]1CN(C(=O)c2ccc3[nH]c(CO)nc3c2)C[C@@H]1c1ccccc1`, the “Percent Effect” value was 103.3%. With `O=C(Nc1cc(-c2ccncc2)no1)C1CC1` the “Percent Effect” value was -3.278%. `Cc1ccc(CC(=O)N2CCOC(c3nc(C(C)(C)C)n[nH]3)C2)cn1` (stereo not drawn) was tested, and the “Percent Effect” value was 10.27%. For `C=C(C)CN(CC)C(=O)c1cc(F)ccc1N1CCN(C)CC1`, the “Percent Effect” value was 106.7%. For `CC(C)N1CCC[C@H]1C(=O)NCC1CCN(c2cnn(C)c(=O)c2)CC1`, the “Percent Effect” value was -21.78%. In the case of `Cc1ccc(-c2cnc3n2CCN(C)C32CCN(CC3CC3)CC2)cc1.O=C(O)C(F)(F)F.O=C(O)C(F)(F)F.O=C(O)C(F)(F)F`, the “Percent Effect” value is reported as 0.5048%. In the case of `CC(=O)NCCCSCCOc1cccc(C#N)c1`, the “Percent Effect” value is reported as -7.407%. `CC1CCCN1C1CCN(C(=O)c2cccc(F)c2)CC1` (stereo not drawn) was tested, and the “Percent Effect” value was 1.778%. For `CC(C)S(=O)(=O)CC(=O)N(Cc1ccsc1)c1ccccc1`, the “Percent Effect” value was -3.342%. `CC[C@@H]1N(Cc2ccc(C)s2)CCC[C@]12CCC(=O)N2C.O=C(O)C(F)(F)F` was tested, and the “Percent Effect” value was 100.7%. In the case of `COc1cc(N2CC3(CCN(S(C)(=O)=O)C3)C2)ncn1.O=C(O)C(F)(F)F`, the “Percent Effect” value is reported as -16.93%. `c1ccc2c(N3CCCCC3Cn3cncn3)ncnc2c1` (stereo not drawn) was tested, and the “Percent Effect” value was -5.98%. With `CN(Cc1nnc(C2CC2)n1C)C1CCN(Cc2ccncc2)C1` (stereo not drawn) the “Percent Effect” value was 97.4%. With `Cn1ccc2cc(C(=O)N3CCOCC3)ccc21` the “Percent Effect” value was -3.73%. `CCc1nc(NS(=O)(=O)c2ccc(F)cc2C)no1` was tested, and the “Percent Effect” value was -5.54%. For `CN(C)Cc1ccccc1CN(C)C(=O)c1ccoc1`, the “Percent Effect” value was 83.07%. `Cc1[nH]c2ccccc2c1-c1ccnc(N[C@H](CO)CC(C)C)n1` was tested, and the “Percent Effect” value was 64.61%. In the case of `CC(C)CCN1C2(CCN(c3ncccn3)C2)c2ccccc2S1(=O)=O` (stereo not drawn), the “Percent Effect” value is reported as 105.2%. For `COCc1cc(N(C)Cc2c(C)nn(C)c2C)n2nccc2n1`, the “Percent Effect” value was 12.12%. In the case of `O=C(Nc1cnccn1)[C@@H]1COC[C@H]2CN(c3ncc(F)cn3)C[C@H]21`, the “Percent Effect” value is reported as -14.05%. In the case of `COCCN1CCC2(CC1)CC(COC)N(c1ncccn1)C2.O=C(O)C(F)(F)F.O=C(O)C(F)(F)F` (stereo not drawn), the “Percent Effect” value is reported as -10.3%. For `COc1cccc(CNC(=O)c2ccccc2-n2cnc(CN)c2)c1`, the “Percent Effect” value was 113.9%. With `Cc1ccc(C(=O)N2CCN3C[C@H](Oc4cccc(F)c4)C[C@H]3C2)cn1.O=C(O)C(F)(F)F.O=C(O)C(F)(F)F` the “Percent Effect” value was 3.581%. With `Cc1cc2c(=O)n3c(nc2s1)CCN(C(=O)c1scnc1C)CC3` the “Percent Effect” value was -10.56%. In the case of `Cc1ccc(N2CCN(C(=O)CCC(F)(F)F)C(C)C2)cc1` (stereo not drawn), the “Percent Effect” value is reported as 17.59%. With `Cc1ccc(C)c2c(C)c(C(=O)NCCC(=O)N3CCOCC3)oc12` the “Percent Effect” value was 9.055%. For `N#Cc1cccnc1NCCNC(=O)N1CCSCC1`, the “Percent Effect” value was -7.557%.
